Hit rate of the full screen: of about 350,000 compounds, about 5,500 (1.6%) were called active.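 How the source made its calls: active means significant combined selectivity score with lowered wild-type GFP, culture density cut under 30%, mutant RFP and density less affected; inactive means any of these conditions unmet.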 The full list was thinned out, with actives kept by preference.
assay: reduced GFP signal of wild-type E. coli, primary screen, bacterial rRNA inhibitor project, GFP/RFP fluorescence, OD600, single point (AID 720706); conditions: E. coli WT GFP vs humanized-ribosome RFP mutants, 24 h; GFP signal change (wild-type ribosome): stronger effect = lower value, DMSO median 0, no signal -100; OD600 change: measured here: OD600 growth, DMSO median 0, no signal -100; RFP signal change: measured here: RFP humanized mutant strains, DMSO median 0, no signal -100, concentration not given here

Compound | GFP signal change (wild-type ribosome) | OD600 change [%] | RFP signal change [%]
Cc1ccc(N2C(=O)S/C(=C/c3cn(C)c4ccccc34)C2=O)cc1 | 5.23% (inactive) | 9.33 | 6.02
O=C(CCN1CCCCC1)NCC[C@@H]1CC[C@H](NS(=O)(=O)c2cccc(Cl)c2)[C@H](CO)O1 | 3.52% (inactive) | 6.73 | 1.99
Cc1ccc(S(=O)(=O)N2CCN(C(=O)c3cccs3)CC2)cc1 | 0.592% (inactive) | -2.53 | -0.742
CC[C@]1(C(=O)OC)[C@H]2C(=O)N(Cc3ccccc3)C(=O)[C@H]2[C@H]2CN=C(SCc3ccccc3)N21 | -30.1% (inactive) | -42.8 | -8.47
Cc1ccc(CNC(=O)c2cc(-c3ccccc3C)n(CC3CC(c4cccc([N+](=O)[O-])c4)=NO3)n2)cc1 (stereo not drawn) | 6.99% (inactive) | 10.7 | -2.49
O=C(Nc1ccccc1F)N[C@@H]1C=C[C@H](CC(=O)N2CCCCC2)O[C@@H]1CO | 3.61% (inactive) | 6.08 | -0.341
CCOc1ccccc1NC(=S)C(=C([O-])c1ccc2c(c1)OCCO2)[n+]1ccc(CC)cc1 | -17.2% (active) | -16.2 | 11.5
CC1(C)CN(CCc2ccccc2)C(=O)[C@H]1CC(=O)Nc1ccc(Br)cc1 | -6.21% (inactive) | 0.615 | -0.505
O=C(C[C@H]1CC[C@@H]2[C@H](COC[C@H](O)CN2Cc2ccc(Oc3ccccc3)cc2)O1)N1CCN(c2ccccc2)CC1 | -14.8% (inactive) | -41.1 | 19.9
Cc1ccc(-c2ccc([C@H]3[C@H](CO)N4C(=O)CN(S(=O)(=O)c5cccc(F)c5)C[C@@H]34)cc2)cc1 | -2.35% (inactive) | -0.94 | 0.984
CCCNC(=O)N1C[C@H]2[C@@H](c3ccccc31)[C@H](CO)N2C(=O)NC(C)C | 2.8% (inactive) | 10.8 | 1.99
Cc1nc2ccccc2nc1N/N=C/c1ccc(O)cc1O | -17.1% (active) | -1 | 6.07
COCC(=O)Nc1ccc2c(c1)C(=O)N(C)C[C@H](OC)[C@@H](C)CN(CCc1ccccc1)[C@@H](C)CO2 | -2.84% (inactive) | -4.45 | -1.3
COc1ccc(CN2CCCCN3[C@H](C2)[C@H](c2ccc(-c4ccc(OC)cc4)cc2)[C@@H]3CO)cc1 | 0.651% (inactive) | 2.56 | 3.41
CCN(CC)S(=O)(=O)c1ccc(N2CCCC2)c(NC(=O)c2ccc([N+](=O)[O-])o2)c1 | -27.2% (active) | 5.04 | 9.95
CCCOc1ccc(NC(=O)CC2C(=O)N(C)C(=S)N2Cc2ccc3c(c2)OCO3)cc1 (stereo not drawn) | -21.2% (active) | -17.1 | 1.22
C[C@H]1CCCCO[C@H](CN(C)C(=O)Nc2ccccc2)[C@@H](C)CN([C@@H](C)CO)C(=O)c2cc(NC(=O)c3ccncc3)ccc2O1 | -0.767% (inactive) | -2.38 | -0.401
O=C(CCNC(=O)c1ccc(Br)cc1)Nc1cccc(S(=O)(=O)N2CCCCC2)c1 | -12.3% (inactive) | -43.3 | 1.03
COCC(=O)N1CC2(C1)CN(C(=O)COC)[C@@H](CO)c1c2c2ccc(OC)cc2n1C | 4.63% (inactive) | 7.89 | 0.659

Compound | GFP signal change (wild-type ribosome) | OD600 change [%] | RFP signal change [%]
NC(=O)c1ccc(CN2CCC(Cc3ccccc3)CC2)cc1 | 20.9% (inactive) | 10.4 | 1.24
O=C(NCCN1CCCCC1)[C@@H]1N[C@@H]2c3ccc(-c4ccccc4)c(=O)n3C[C@@H]2[C@H]1CO | -1.4% (inactive) | 4.26 | -4
C[C@@H]1CN([C@@H](C)CO)C(=O)c2cccc(NC(=O)c3cnccn3)c2O[C@H]1CN(C)S(=O)(=O)c1cccs1 | 4.71% (inactive) | 6.99 | -1.1
C=CCOC(=O)N1CCC2CC1c1cc(-c3ccc(OC)cc3)ccc12 (stereo not drawn) | 3.93% (inactive) | 0.963 | -4.99
COC(=O)CSc1nnc(NC(=O)CCc2ccccc2)s1 | 7.96% (inactive) | 5.71 | -0.746
O=C(NCCc1c[nH]c2ccccc12)c1cccc(Br)c1 | -23% (active) | -17 | 3.38
O=C(C[C@H]1CC[C@@H]2[C@H](COC[C@@H](O)CN2Cc2cccc(-c3ccncc3)c2)O1)N1CCOCC1 | -1.04% (inactive) | 0.357 | -4.81
O=C(Nc1ccc(Br)cn1)c1ccc([N+](=O)[O-])o1 | -3.84% (inactive) | -3.66 | -3.37
Cc1nn(C)c(C)c1S(=O)(=O)N1CCC(CO)(Cc2ccc(Cl)cc2)CC1 | -22% (active) | -16.9 | 0.06
O=C(CCc1c[nH]c2ccccc12)NCCOc1ccccc1 | 7.54% (inactive) | 3.6 | 0.609
Cc1cc(C)n(S(=O)(=O)c2cccc([N+](=O)[O-])c2)n1 | 5.54% (inactive) | 9.05 | 1.61
COc1ccc2c3c([nH]c2c1)[C@@H](CO)N(C(=O)CN1CCOCC1)CC31CCN(C)CC1 | 1.95% (inactive) | 7.83 | 0.695
Cc1ccc(SC(C)C(=O)NCc2ccc(F)cc2)cc1 (stereo not drawn) | 7.25% (inactive) | 3.19 | -0.85
COCC(=O)Nc1ccc2c(c1)C(=O)N(C)C[C@@H](OC)[C@@H](C)CN(CC1CCCCC1)[C@@H](C)CO2 | 0.911% (inactive) | 5.47 | -0.068
COc1ccc2c3c(n(C)c2c1)[C@H](CO)N(Cc1cccnc1)CC31CCN(Cc2cccnc2)CC1 | -3.41% (inactive) | 7.26 | 0.685
CCC(=O)Nc1ccc2c(c1)OC[C@@H](C)N(CC1CC1)C[C@H](C)[C@H](OC)CN(C)C2=O | 1.22% (inactive) | -0.6 | -0.045
COc1ccccc1C1CCN(C(=S)Nc2ccc(Br)cc2)CC1 | -36.8% (active) | -23.8 | -10.2
CCCNC(=O)N1CC(=O)N2[C@H](C1)[C@@H](c1ccc(C#Cc3ccccc3)cc1)[C@@H]2CO | -41.7% (inactive) | -70.4 | -0.11
